This is a sample that favours compounds with a hit; in the whole collection about 2.1% have one here.
FUS suppressor – suppressors of FUS proteinopathy in yeast | S. cerevisiae FUS-expressing, growth rescue, OD600, 24 h | Potency, µM (titrated, usually from 76.6 µM), hits mostly activators | 390,000 compounds, 0.24% hits | AID 1347120;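 also: plate controls were DMSO vehicle for no effect and reference control for full effect; nearly all actives have a fitted effect of over 55% in size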
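Compound concentration series was pinned onto galactose-induced FUS-expressing yeast seeded at OD 0.005. Plates sat 24hr at 30C; absorbance at 600 nm gave growth. DMSO served as background control.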
Abeta rescue – compounds reversing amyloid beta toxicity in yeast; yeast expressing A-beta42, growth rescue, OD600, 48 h; response scale: 0% DMSO, 100% iron-clioquinol control; Potency, µM (top dose mostly 46.1 µM), most hits filed as activators; 410,000 compounds, 0.063% hits; AID 1347071; also: nearly all actives have a fitted effect of over 55% in size
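Growth rescue measured by 600 nm absorbance after 48 h yeast culture at 30 C with compound. Values normalized between DMSO and an equimolar ferric chloride plus clioquinol control.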
TDP43 rescue – rescues yeast growth from TDP-43 toxicity; AID 652104; 410,000 compounds, 1.8% hits; Potency, µM (top dose mostly 46.1 µM), without a hit: at the top dose growth rescue (activation), hits mostly activators; TDP-43 expressing yeast growth rescue, BacTiter-Glo, 24 h; also: % of control where 0% means no effect; nearly all actives have a fitted effect of over 50% in size
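Galactose-induced TDP-43 yeast, OD600=0.02, compound pinned; 24 hr, 30 deg C; BacTiter-Glo luminescence for growth. Inhibitors of TDP-43 toxicity read as activators.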
aSyn rescue – alpha-synuclein toxicity inhibition in yeast; Yeast expressing alpha-synuclein, growth rescue, BacTiter-Glo, 24 h; Potency, µM (titrated, usually from 46.1 µM), for the others: at the top dose growth rescue (activation), hits mostly activators; 370,000 compounds, 0.14% hits; also: % of control where 0% means no effect; nearly all actives have a fitted effect of over 65% in size
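Readout is rescue of growth in alpha-synuclein-expressing yeast, so inhibitors of toxicity appear as activators. Growth after 24 hr at 30 deg C in galactose medium is quantified by luminescence.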
* marks the source's active call; other numbers are inactive results; i = inactive; ? = inconclusive; . = not tested or not shown; [ ] = another dose, or the depositor's remark. Calls follow the shape of the dose curve; as a rule, active = well fitted curve in the direction sought with a large enough effect; inconclusive = small, poorly fitted or top-dose-only effect, or another doubt; inactive = no such curve, though single readings can be large; an effect the other way counts as inactive or inconclusive. Potency is read from the fitted curve at half-maximal effect.

SMILES	FUS suppressor	Abeta rescue	TDP43 rescue	aSyn rescue
CCOc1cc(/C=C/c2ccc3cccc([N+](=O)[O-])c3n2)ccc1OCC(=O)N(C)C	i	i	-10%	1%
Cn1c(SCC(=O)c2ccc3c(c2)NC(=O)CO3)nc2ccccc21	i	i	-5%[0.397 µM]	2%
Cc1nc(-c2ccc(F)cc2)c(CC(=O)N2CCN(S(=O)(=O)c3ccccc3Br)CC2)s1	.	i	9%	10%
COc1ccc(C(O)c2nc(-c3cccc(O)c3)cs2)cc1 (configuration not stated)	i	?	20µM*	?
CCN(CC)CCN(C(=O)c1ccco1)c1nc2c(C)c(C)ccc2s1	i	i	-27%	.
CCc1ccc2nc(N(Cc3cccnc3)C(=O)c3ccc(C#N)cc3)sc2c1	i	i	1.8µM*	.
COc1ccc([C@H](C#Cc2ccccc2)CC(=O)O)cc1OC1CCCC1	i	.	.	.
Cc1cc2n(n1)C(c1cn(-c3ccccc3)nc1C)Nc1ccccc1-2 (configuration not stated)	i	i	12%	3%
Nc1ccc(C2CCCc3nonc32)c2nonc12 (configuration not stated)	i	i	22µM*	1%
O=C(O)c1ccc(OS(=O)(=O)c2ccc(Cl)s2)cc1	i	i	14µM*	5%
O=C(Nc1ccc(Cl)c(Cl)c1)Nc1ccon1	i	i	35µM*	-31%
CC(=O)Nc1ccc(NC(=O)Cc2sc(-c3cccnc3)nc2-c2ccc(C)cc2)cc1	28µM*	i	2%	-1%
CC1CCN(S(=O)(=O)c2ccc3c(c2)N(CC(=O)NC(C)C)C(=O)CS3)CC1	i	i	11%	.
c1ccc(Sc2nc(N3CCCCC3)nc(N3CCCCC3)n2)nc1	i	i	16µM*	-1%
O=C1C2ON(c3ccccc3)C(c3ccccn3)C2C(=O)N1c1ccc(Br)cc1 (configuration not stated)	i	?	13µM*	26%
CN=c1sc2c(n1C)C(=O)c1ccccc1C2=O	.	i	11µM*	3%
COc1cccc(C=C(C(C)=O)C(=O)c2ccccc2)c1	i	i	11µM*	?
CCOC(=O)CSc1nnc(CCCCCN2C(=O)c3cccc4cccc(c34)C2=O)o1	i	i	3%	-1%
COc1ccc(/C=N/NC(=O)c2ccn[nH]2)cc1COc1ccc(Cl)cc1	i	i	18µM*	12%
COc1ccc(S(=O)(=O)N(C)C[C@@H]2Oc3c(NC(=O)Nc4ccccc4)cccc3C(=O)N([C@@H](C)CO)C[C@H]2C)cc1	16µM*	.	.	.
CS(=O)(=O)N1C[C@]2(c3ccccc3)CC1Cc1ccccc12	i	.	.	.
O=C(O)C1C2C=CC(C3CC23)C1C(=O)O (configuration not stated)	i	i	14µM*	7%
C=C(c1nc2ccccc2s1)C1Cc2cccc3c2N(CCC3)C1 (configuration not stated)	.	.	.	-78%
COc1ccccc1Cn1c(CNS(=O)(=O)c2ccc(Cl)s2)nc2cccnc21	i	i	0%	.
O=C1CCC[C@H]2C[C@H](NCc3ccccc3F)CC[C@]23CCCN13	i	.	.	.
SMILES	FUS suppressor	Abeta rescue	TDP43 rescue	aSyn rescue
Cn1nc([N+](=O)[O-])nc1S(C)(=O)=O	i	i	20%	-11%
Cc1ccc(OCC(=O)Nc2ccc(F)cc2)c([N+](=O)[O-])n1	i	i	10%[9.22 µM]	7%
COc1ccc(N2CCN(C(=O)c3cc4c(-c5ccccc5F)nn(C)c4s3)CC2)cc1	?	i	20µM*	.
Cc1nc(N2CCCCC2C)c2nnn(Cc3ccccc3)c2n1 (configuration not stated)	i	.	.	.
O=C(NCCCc1ccccc1)OC1CCC12CCC(c1ccccc1)CC2 (configuration not stated)	i	.	.	.
O=S(=O)(c1ccc(Cl)cc1)N1CCN=C1SCc1cccc(Cl)c1	.	i	5%	?
O=[N+]([O-])c1ccc(C(c2sc3nc(-c4ccco4)nn3c2O)N2CCC3(CC2)OCCO3)cc1 (configuration not stated)	i	i	?	.
COc1cc2ccccc2cc1C(=O)NC1CCCCC1	i	i	17%	-11%
C#CCOCCOCCOCCNc1nc(N2CCN(C(=O)CCCCCCCCCCNC(=O)[C@H](CO)n3cc(CCCSC)nn3)CC2)nc(N2CCN(C(=O)CCCCCCCCCCNC(=O)[C@H](CCCCN)n3cc(CCO)nn3)CC2)n1	13µM*	i	?	-23%
CC1(C)NC(=O)N(CCCOc2ccc(Br)cc2Cl)C1=O	?	i	5%	-4%
CC(C)(C)C(c1nc2ccccc2[nH]1)n1c(-c2cc(Cl)cc(Cl)c2)nc2ccccc21 (configuration not stated)	i	?	35µM*	-8%
CCc1nnc(NC(=O)c2ccc(S(=O)(=O)N(CC)Cc3ccccc3)cc2)o1	i	?	22µM*	13µM*
Cc1ccccc1CNc1nc(N(C)C)nc2c1cnn2C	i	i	20µM*	.
